We go through eight compounds from PubChem BioAssay (EPA / NIEHS).

Results filed as inconclusive are left out. The source made the active and inactive calls. The calls were made as follows, unless noted: active = hit-call score of the fitted dose curve at least 0.9, where 1 is the maximum; inactive = score below 0.9.

Experiment [1] deals with Retinoic acid receptor RXR-alpha (Homo sapiens) (UniProt P19793). As to the kind of experiment: ATG_RXRa_TRANS: Attagene TRANS-FACTORIAL HepG2 Assay for human Retinoid X Receptor alpha (RXRa) (AID 2283012; active = hit-call score of the fitted dose curve at least 0.9, where 1 is the maximum). The essentials: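 Chimeric NR-GAL4 trans-activation in HepG2, 24 h treatment; reporter transcripts quantified by fluorescence on capillary electrophoresis, analysed for upward change from DMSO.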
Sequence of Retinoic acid receptor RXR-alpha (Homo sapiens) (P19793 whole entry, looked up, the tested form may be a part): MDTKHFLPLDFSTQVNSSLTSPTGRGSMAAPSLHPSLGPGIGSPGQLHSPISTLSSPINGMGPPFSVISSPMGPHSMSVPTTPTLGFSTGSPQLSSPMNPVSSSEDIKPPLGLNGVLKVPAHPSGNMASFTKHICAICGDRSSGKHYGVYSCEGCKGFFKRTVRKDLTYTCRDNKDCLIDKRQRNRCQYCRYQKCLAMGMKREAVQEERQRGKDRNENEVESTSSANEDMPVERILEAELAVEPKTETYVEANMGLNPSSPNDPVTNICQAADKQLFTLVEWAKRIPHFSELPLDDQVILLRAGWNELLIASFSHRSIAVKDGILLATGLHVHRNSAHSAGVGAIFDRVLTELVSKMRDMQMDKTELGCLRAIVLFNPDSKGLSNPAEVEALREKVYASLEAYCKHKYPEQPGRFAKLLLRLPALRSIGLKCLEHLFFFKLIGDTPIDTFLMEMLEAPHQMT

In experiment [2] the target is human Retinoid X Receptor beta (RXRb), RXRB (gene 6257) (UniProt P28702). As to the kind of experiment: ATG_RXRb_TRANS: Attagene TRANS-FACTORIAL HepG2 Assay for human Retinoid X Receptor beta (RXRb) (AID 2283013; active = hit-call score of the fitted dose curve at least 0.9, where 1 is the maximum). In a few lines:
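After a 24 h incubation with test chemical, transfected HepG2 cells carrying NR-Gal4 fusions and GAL4-UAS reporter transcription units yield RNA whose reporter cDNA is FAM-labelled, HpaI-cut and sized by capillary electrophoresis; increases over DMSO are scored.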

The target of experiment [3] is human Thyroid Receptor alpha (THRa1), THRA (gene 7067) (UniProt P10827). Put plainly: ATG_THRa1_TRANS: Attagene TRANS-FACTORIAL HepG2 Assay for human Thyroid Receptor alpha (THRa1) (AID 2283014; active = hit-call score of the fitted dose curve at least 0.9, where 1 is the maximum). In a few lines:
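Reporter transcript induction, read by capillary electrophoresis of 6-FAM-labelled RT-PCR products, reflects activity of a transfected THRa1-Gal4 fusion in HepG2 liver cells. Cells were dosed for 24 h; activity was fitted in the positive direction against DMSO.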

Experiment [4] concerns the target human Vitamin D Receptor (VDR), VDR (gene 7421) (UniProt P11473). Put plainly: ATG_VDR_TRANS: Attagene TRANS-FACTORIAL HepG2 Assay for human Vitamin D Receptor (VDR) (AID 2283022; active = hit-call score of the fitted dose curve at least 0.9, where 1 is the maximum). The essentials: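 Steps: transfect HepG2 with GAL4-UAS-driven reporter constructs; dose compounds 24 h; isolate RNA, reverse-transcribe, PCR-amplify with 6-FAM-labelled primer extension and HpaI digestion; quantify fragments by capillary electrophoresis relative to DMSO.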

Read-out in experiment [5]: E-selectin (Homo sapiens) (UniProt P16581)
Put plainly: BSK_3C_Eselectin: BioMAP Diversity Plus: 3C Assay for Eselectin Biomarker Activity (AID 2283015).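 Also: cell surface E-selectin protein quantified by ELISA 24 h after dosing.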 The conditions noted are these: primary human endothelial cells (HUVEC); actives raise or lower the signal. In a few lines: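 ELISA read-out of E-selectin on endothelial monolayers after 24 h chemical treatment. Human umbilical vein primary cells served as the system, with DMSO defining baseline activity for bidirectional fitting.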

Read-out in experiment [6]: Interleukin-1 alpha (IL1a), IL1A (gene 3552)
Put plainly: BSK_BE3C_IL1a: BioMAP Diversity Plus: BE3C Assay for Interleukin-1 alpha (IL1a) Biomarker Activity (AID 2283016). The conditions noted are these: primary human bronchial epithelial cells; actives raise or lower the signal. In a few lines: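 Measured in human lung primary bronchial epithelial cells: IL-1a by ELISA at 24 h after dosing, with bidirectional fitting against DMSO.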

Read-out in experiment [7]: Monocyte Chemoattractant Protein-1 (MCP1), CCL2 (gene 6347)
As to the kind of experiment: BSK_3C_MCP1: BioMAP Diversity Plus: 3C Assay for Monocyte Chemoattractant Protein-1 (MCP1) Biomarker Activity (AID 2283017). The conditions noted are these: primary human endothelial cells (HUVEC); actives raise or lower the signal. In a few lines: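 ELISA read-out of MCP-1 from human umbilical vein endothelial cell cultures harvested 24 h post-dosing. Gain or loss of signal was fitted relative to DMSO.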

Read-out in experiment [8]: Monocyte Chemoattractant Protein-1 (MCP1), CCL2 (gene 6347)
Put plainly: BSK_4H_MCP1: BioMAP Diversity Plus: 4H Assay for Monocyte Chemoattractant Protein-1 (MCP1) Biomarker Activity (AID 2283018). The conditions noted are these: primary human endothelial cells (HUVEC); actives raise or lower the signal. In a few lines: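 Primary human umbilical vein endothelium is exposed to chemical for 24 h before MCP-1 is assayed by ELISA. Concentration-response fitted bidirectionally relative to DMSO.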

Read-out in experiment [9]: Human Leukocyte Antigen - DR isotype (HLADR), HLA-DRA (gene 3122)
Put plainly: BSK_3C_HLADR: BioMAP Diversity Plus: 3C Assay for Human Leukocyte Antigen - DR isotype (HLADR) Biomarker Activity (AID 2283019). Conditions: primary human endothelial cells (HUVEC); actives raise or lower the signal. In a few lines: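 ELISA readout of surface HLA-DR on human umbilical vein endothelium, taken 24 h after chemical treatment. Gain- and loss-of-signal were both fitted relative to DMSO.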

Read-out in experiment [10]: Interleukin-8 (IL8), CXCL8 (gene 3576)
As to the kind of experiment: BSK_3C_IL8: BioMAP Diversity Plus: 3C Assay for Interleukin-8 (IL8) Biomarker Activity (AID 2283020). The conditions noted are these: primary human endothelial cells (HUVEC); actives raise or lower the signal. The essentials: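 Using DMSO-treated wells as the baseline, bidirectional curve fitting was applied to ELISA-measured IL-8 from human umbilical vein endothelial cultures sampled 24 h after compound addition.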

Read-out in experiment [11]: Monokine induced gamma interferon (MIG), CXCL9 (gene 4283)
Put plainly: BSK_3C_MIG: BioMAP Diversity Plus: 3C Assay for Monokine induced gamma interferon (MIG) Biomarker Activity (AID 2283021). Conditions: primary human endothelial cells (HUVEC); actives raise or lower the signal. The essentials:
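ELISA-measured MIG in dosed HUVEC 3C cultures at 24 h, analysed by bidirectional fitting with DMSO defining baseline activity.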

Experiment [12] is described as follows: BSK_3C_SRB: Viability Assessment in the BioMAP Diversity Plus: 3C Assay (AID 2283023).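 Also: fitted both ways against DMSO so a hit may be signal rise or drop.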 The conditions noted are these: primary human endothelial cells (HUVEC). The essentials:
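Absorbance at 560 nm of sulforhodamine B-stained (0.1%) total protein served as a cytotoxicity readout in human umbilical vein endothelial cells, 24 h after chemical treatment. Signal was fitted bidirectionally relative to DMSO.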

Read-out in experiment [13]: Matrix Metallopeptidase 1 (MMP1), MMP1 (gene 4312)
As to the kind of experiment: BSK_BE3C_MMP1: BioMAP Diversity Plus: BE3C Assay for Matrix Metallopeptidase 1 (MMP1) Biomarker Activity (AID 2283024). The conditions noted are these: primary human bronchial epithelial cells; actives raise or lower the signal. The essentials:
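In this multiplexed primary-cell system, human bronchial epithelium received chemicals for 24 h before an ELISA for MMP1. Values reflect bidirectional fits normalised to the DMSO baseline.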

Experiment [14] is described as follows: BSK_3C_Vis: BioMAP Diversity Plus: 3C Assay for Morphology Visualization (AID 2283025).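 Also: fitted both ways so gain or loss versus DMSO counts.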 The conditions noted are these: primary human endothelial cells (HUVEC). The essentials:
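Light-microscopy morphology readout, 24 h exposure, human primary umbilical vein endothelium; analysed relative to DMSO with bidirectional fitting.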

Read-out in experiment [15]: Pselectin, SELP (gene 6403)
As to the kind of experiment: BSK_4H_Pselectin: BioMAP Diversity Plus: 4H Assay for Pselectin Biomarker Activity (AID 2283026). The conditions noted are these: primary human endothelial cells (HUVEC); actives raise or lower the signal. In a few lines: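 Bidirectional fits against DMSO gave the endpoint. Cells: primary human umbilical vein endothelium, chemical-treated for 24 h before ELISA detection of P-selectin.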

Experiment [16] in a line: BSK_4H_SRB: Viability Assessment in the BioMAP Diversity Plus: 4H Assay (AID 2283027).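 Also: cells exposed to compound for 24 h before staining.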 Conditions: primary human endothelial cells (HUVEC). In a few lines:
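Cytotoxicity read-out in primary human endothelial cells: after 24 h compound exposure, cells were TCA-fixed (10%), stained with 0.1% SRB and absorbance taken at 560 nm. Values fitted in both directions relative to DMSO.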

Experiment [17] is described as follows: BSK_BE3C_SRB: Viability Assessment in the BioMAP Diversity Plus: BE3C Assay (AID 2283028). The conditions noted are these: primary human bronchial epithelial cells. The essentials:
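Cells (human bronchial epithelial, primary) are treated with chemicals, and after 24 h the parallel cultures are fixed in 10% TCA. These are then stained with 0.1% SRB and read at 560 nm. Gain or loss of signal is fitted relative to DMSO.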

Read-out in experiment [18]: Thrombomodulin, THBD (gene 7056)
Put plainly: BSK_3C_Thrombomodulin: BioMAP Diversity Plus: 3C Assay for Thrombomodulin Biomarker Activity (AID 2283029). Conditions: primary human endothelial cells (HUVEC); actives raise or lower the signal. The essentials:
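In a multiplexed primary-cell system, human umbilical vein endothelium received chemical and was assayed 24 h later for thrombomodulin by ELISA. Parallel cultures were SRB-stained (0.1% SRB after 10% TCA fixation, read at 560 nm) to flag cytotoxicity.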

Read-out in experiment [19]: Urokinase-type plasminogen activator receptor (uPAR), PLAUR (gene 5329)
As to the kind of experiment: BSK_4H_uPAR: BioMAP Diversity Plus: 4H Assay for Urokinase-type plasminogen activator receptor (uPAR) Biomarker Activity (AID 2283030). Conditions: primary human endothelial cells (HUVEC); actives raise or lower the signal. In a few lines:
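Cell-surface uPAR ELISA signal, measured 24 h after dosing human umbilical vein endothelial cells, was analyzed with bidirectional fitting relative to DMSO. Parallel SRB staining of total protein tracked overt cytotoxicity.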

Read-out in experiment [20]: Vascular endothelial growth factor receptor 2 (Homo sapiens) (UniProt P35968)
As to the kind of experiment: BSK_4H_VEGFRII: BioMAP Diversity Plus: 4H Assay for Vascular endothelial growth factor receptor 2 (VEGFR2) Biomarker Activity (AID 2283031). Conditions: primary human endothelial cells (HUVEC); actives raise or lower the signal. In a few lines:
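ELISA read-out of VEGFRII in primary human umbilical vein endothelium, taken 24 h after chemical treatment. Responses are expressed relative to DMSO, with bidirectional fitting.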

Sequence of human Retinoid X Receptor beta (RXRb), RXRB (gene 6257) (P28702 whole entry, looked up, the tested form may be a part): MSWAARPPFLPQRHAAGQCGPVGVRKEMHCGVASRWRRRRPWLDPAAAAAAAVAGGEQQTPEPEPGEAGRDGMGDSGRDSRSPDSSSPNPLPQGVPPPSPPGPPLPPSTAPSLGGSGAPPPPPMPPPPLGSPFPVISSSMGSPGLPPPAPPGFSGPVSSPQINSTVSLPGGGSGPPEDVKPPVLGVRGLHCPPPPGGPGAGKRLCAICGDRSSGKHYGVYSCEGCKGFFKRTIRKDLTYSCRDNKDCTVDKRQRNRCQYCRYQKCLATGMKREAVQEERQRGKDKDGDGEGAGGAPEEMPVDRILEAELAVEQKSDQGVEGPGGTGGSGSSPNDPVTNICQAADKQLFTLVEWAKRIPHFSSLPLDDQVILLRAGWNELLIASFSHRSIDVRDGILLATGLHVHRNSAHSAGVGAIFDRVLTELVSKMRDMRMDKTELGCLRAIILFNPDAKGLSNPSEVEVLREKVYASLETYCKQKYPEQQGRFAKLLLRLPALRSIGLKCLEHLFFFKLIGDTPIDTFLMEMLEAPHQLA
Sequence of human Thyroid Receptor alpha (THRa1), THRA (gene 7067) (P10827 whole entry, looked up, the tested form may be a part): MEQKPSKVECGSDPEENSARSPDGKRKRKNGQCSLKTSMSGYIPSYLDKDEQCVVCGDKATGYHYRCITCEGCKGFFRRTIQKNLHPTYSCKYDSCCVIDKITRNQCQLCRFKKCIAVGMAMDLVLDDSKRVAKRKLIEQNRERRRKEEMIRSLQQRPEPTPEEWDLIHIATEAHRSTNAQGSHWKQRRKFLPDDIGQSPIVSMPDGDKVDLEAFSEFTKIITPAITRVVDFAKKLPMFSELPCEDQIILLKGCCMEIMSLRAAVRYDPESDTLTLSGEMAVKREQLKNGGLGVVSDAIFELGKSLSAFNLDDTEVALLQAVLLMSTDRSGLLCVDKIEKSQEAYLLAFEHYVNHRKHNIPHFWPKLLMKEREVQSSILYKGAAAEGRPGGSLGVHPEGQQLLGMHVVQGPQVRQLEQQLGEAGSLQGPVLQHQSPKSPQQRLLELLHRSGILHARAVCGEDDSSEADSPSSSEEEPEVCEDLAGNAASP
Sequence of human Vitamin D Receptor (VDR), VDR (gene 7421) (P11473 whole entry, looked up, the tested form may be a part): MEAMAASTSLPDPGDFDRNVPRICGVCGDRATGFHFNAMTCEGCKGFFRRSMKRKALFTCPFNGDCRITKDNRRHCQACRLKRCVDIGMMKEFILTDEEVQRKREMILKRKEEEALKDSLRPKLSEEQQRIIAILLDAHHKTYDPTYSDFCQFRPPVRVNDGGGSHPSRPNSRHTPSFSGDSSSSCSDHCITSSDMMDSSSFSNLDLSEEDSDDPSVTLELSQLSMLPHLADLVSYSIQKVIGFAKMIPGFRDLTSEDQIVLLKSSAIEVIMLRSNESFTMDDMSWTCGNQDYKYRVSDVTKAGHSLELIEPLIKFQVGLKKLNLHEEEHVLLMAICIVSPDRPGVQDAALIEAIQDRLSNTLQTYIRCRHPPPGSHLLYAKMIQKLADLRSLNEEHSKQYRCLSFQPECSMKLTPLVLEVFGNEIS
Sequence of E-selectin (Homo sapiens) (P16581 whole entry, looked up): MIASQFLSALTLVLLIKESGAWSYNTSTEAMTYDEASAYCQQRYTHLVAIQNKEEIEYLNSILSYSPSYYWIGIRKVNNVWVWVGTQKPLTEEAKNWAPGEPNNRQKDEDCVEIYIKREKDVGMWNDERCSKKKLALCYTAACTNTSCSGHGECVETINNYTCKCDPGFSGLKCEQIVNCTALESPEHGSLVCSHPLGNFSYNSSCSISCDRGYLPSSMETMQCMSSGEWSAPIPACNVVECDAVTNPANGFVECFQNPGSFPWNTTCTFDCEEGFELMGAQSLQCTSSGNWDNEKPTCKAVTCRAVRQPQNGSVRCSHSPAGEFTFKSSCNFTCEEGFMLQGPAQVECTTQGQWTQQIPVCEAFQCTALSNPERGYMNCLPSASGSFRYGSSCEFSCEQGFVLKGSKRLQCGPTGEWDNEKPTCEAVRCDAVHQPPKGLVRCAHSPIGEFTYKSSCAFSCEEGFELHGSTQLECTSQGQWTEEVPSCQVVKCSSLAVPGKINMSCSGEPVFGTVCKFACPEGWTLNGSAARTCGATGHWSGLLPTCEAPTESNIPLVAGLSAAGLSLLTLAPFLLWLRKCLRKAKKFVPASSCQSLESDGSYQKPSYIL

The term AC50 denotes the midpoint of the concentration-response curve, whichever way the signal moves. On to `CCCC(=O)C(CC)Sc1ccoc1C` (stereo not given), for which the compound was called inactive in experiment [1], in experiment [3] and in experiment [4]. Further, the AC50 in experiment [2] is 46.1 µM (active).

With `COc1cc(Cl)c(OC)cc1N`, the outcome in [1], in experiment [2], in experiment [5], in experiment [6], in experiment [7] and in [8] was inactive. In addition, the outcome in [9], in experiment [10], in experiment [11], in experiment [4], in experiment [12] and in experiment [13] was inactive. Moreover, the outcome in experiment [14], in experiment [15], in experiment [16], in experiment [17], in [18] and in [19] was inactive. Also, the outcome in experiment [20] was inactive.

Turning to `CC(=O)c1c(C)c([N+](=O)[O-])c(C(C)(C)C)c([N+](=O)[O-])c1C`, the AC50 in experiment [1] was 6.93 µM (active); in experiment [2] it was 1 µM (active). The result in experiment [5], in experiment [6], in experiment [7], in [8], in [9] and in experiment [10] was inactive. The outcome in experiment [11], in experiment [12], in experiment [13], in experiment [14], in experiment [15] and in [16] was inactive. Also, the outcome in experiment [17], in experiment [18], in experiment [19] and in experiment [20] was inactive.

Consider `Nc1ccc(N)c2c1C(=O)c1ccccc1C2=O`, for which the result in experiment [1], in [2] and in [4] was inactive.

`COc1ccc(CCO)cc1`: the outcome in [1], in experiment [2], in experiment [3] and in experiment [4] was inactive.

Take `CC1=NN(c2ccc(S(=O)(=O)O)cc2)C(=O)C1`: the outcome in [1], in experiment [2], in experiment [3] and in experiment [4] was inactive.

For `CC1(C)O[C@@H]2C[C@H]3[C@@H]4CCC5=CC(=O)C=C[C@]5(C)[C@@]4(F)[C@@H](O)C[C@]3(C)[C@]2(C(=O)CO)O1`, the outcome in experiment [1], in experiment [2], in experiment [3] and in [4] was inactive.

In the case of `COc1ccc(CCC(C)=O)cc1`, the outcome in experiment [1], in [2], in [3] and in experiment [4] was inactive.
